In PubChem BioAssay (EPA / NIEHS) one finds AC50 and outcome data, which are given here for nine compounds.

A short description of assay [1]: ArunA_Migration_hNC: ArunA Biomedical's Oris Neural Crest (hNC) Cell Migration Assay (AID 2283755). A digest of the protocol:
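Human H9-derived neural crest stem cells, 60,000/well on Matrigel, 16 h at 37C, then 72 h chemical exposure after seeding-stopper removal. Migration into detection zone read as calcein-AM fluorescence (ex494/em517), relative to DMSO.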

Assay [2] is described as follows: ArunA_NOG_NucleusCount: ArunA Biomedical's Neurite Outgrowth (NOG) Assay for Nucleus Count (AID 2283756). A digest of the protocol: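 Human H9-derived differentiated neurons were exposed for 48 h right after seeding. Hoechst-stained nuclei gated by size and intensity were counted by automated high-content imaging as viable neurons. Loss of signal vs DMSO.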
The nature of assay [3]: ArunA_NOG_BranchPointsPerNeurite: ArunA Biomedical's Neurite Outgrowth (NOG) Assay for Branch Points Per Neurite (AID 2283759). A digest of the protocol: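 Automated image analysis traced neurites (processes >10 um) from valid cell bodies after Hoechst and βIII-tubulin staining. hNN cells from H9 embryonic stem cells, 48 h exposure. Fitted bidirectionally against DMSO.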

In assay [4] the target is Luciferin 4-monooxygenase (Photinus pyralis) (UniProt P08659). Nature of the assay: CCTE_Simmons_QuantiLum_inhib_2: CCTE's Firefly Luciferase Inhibition Assay, Simmons Lab (AID 2283767).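 As to AC50: potency for inhibitors that lower luciferase luminescence relative to DMSO.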 A digest of the protocol: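 Counter-screen for nonspecific enzyme inhibition: purified firefly luciferase incubated 30 min at 37C with chemicals up to 87.5 uM final, then luminescence measured after luciferin/dATP injection; activity fitted against DMSO baseline.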

A short description of assay [5]: ACEA_AR_antagonist_AUC_viability: ACEA Biosciences xCELLigence Real-Time Cell Analysis on Androgen Receptor Antagonism for Viability (AID 2283776).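 Also: 22Rv1 human prostate cancer cells growing on impedance electrode plates; area under impedance growth curve at 80 h after dosing as viability; hits lower the growth signal relative to DMSO meaning cytotoxicity.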 The method, boiled down: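 Viability endpoint from label-free cell-index monitoring: 22Rv1 cultures treated with an eight-point 1:4 dilution series starting at 100 uM final, AUC at 80 h fitted against DMSO.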
Assay [6] is described as follows: ACEA_ER_AUC_viability: ACEA Biosciences xCELLigence Real-Time Cell Analysis on Estrogen Receptor Agonism for Viability (AID 2283782).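 Also: continuous compound exposure with impedance area under curve over 80 h; hit means loss of impedance signal meaning reduced cell growth or viability.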 A digest of the protocol: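 T-47D human breast cells in phenol red-free RPMI1640 with 10% charcoal-stripped FBS were dosed with an 8-point 1:4 dilution series from 100 uM top final concentration, in duplicate. Impedance-based growth was followed for 80 h; AUC analysed versus DMSO.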

A short description of assay [7]: ACEA_AR_agonist_AUC_viability: ACEA Biosciences xCELLigence Real-Time Cell Analysis on Androgen Receptor Agonism for Viability (AID 2283775).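 As to AC50: viability read 80 hours after compound addition.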 The method, boiled down: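 Read-out is area under the impedance curve at 80 h post-dose in 22Rv1 cells, with DMSO as baseline and signal loss taken as reduced viability. Compounds ran in duplicate from 100 uM final.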
The target of assay [8] is zebrafish Estrogen Receptor (ESR1), esr1 (gene 259252) (UniProt P57717). The assay is described as follows: ATG_zfER1_XSP1: Attagene TRANS-FACTORIAL Multi-Species (XSP1) HepG2 Assay for zebrafish Estrogen Receptor (ESR1) (AID 2283772). The method, boiled down:
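Trans-activation readout: transfected zebrafish ER-Gal4 drives a UAS reporter in human HepG2 liver cells. After 24 h compound exposure (medium containing 3 nM 6-alpha-fluorotestosterone), induced reporter transcripts were quantified by RT-PCR with capillary electrophoresis, relative to DMSO.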

Assay [9] concerns zebrafish Estrogen Receptor (ESR2B), gene 317733. The assay is described as follows: ATG_zfER2b_XSP1: Attagene TRANS-FACTORIAL Multi-Species (XSP1) HepG2 Assay for zebrafish Estrogen Receptor (ESR2B) (AID 2283773). The method, boiled down:
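HepG2 cells transiently transfected with multiple GAL4-UAS reporter units expressing chimeric zebrafish ER2b-Gal4; 24 h chemical exposure with 3 nM 6-alpha-fluorotestosterone present. Reporter mRNA measured by RT-PCR and capillary electrophoresis; gain of signal fitted versus DMSO.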

In assay [10] the test system is frog Estrogen Receptor (ESR2), gene 100174814. Nature of the assay: ATG_frER2_XSP1: Attagene TRANS-FACTORIAL Multi-Species (XSP1) HepG2 Assay for frog Estrogen Receptor (ESR2) (AID 2283774). A digest of the protocol: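 HepG2 cells transiently transfected with GAL4-UAS multiplexed reporter units expressing chimeric NR-Gal4 proteins; reporter mRNA measured 24 h after dosing by RT-PCR, FAM labeling, HpaI digestion and capillary electrophoresis. Gain-of-signal relative to DMSO; 3 nM 6-alpha-fluorotestosterone present.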

Assay [11] concerns frog Estrogen Receptor (ESR1), gene 398734. Nature of the assay: ATG_frER1_XSP1: Attagene TRANS-FACTORIAL Multi-Species (XSP1) HepG2 Assay for frog Estrogen Receptor (ESR1) (AID 2283777). A digest of the protocol:
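Read-out: fluorescent reporter mRNA via RT-PCR, HpaI digestion and capillary electrophoresis, after 24 h chemical exposure of transiently transfected human HepG2 cells expressing exogenous NR-Gal4 chimeras. DMSO served as baseline for positive-direction fitting.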

Assay [12] has as its system zebrafish Estrogen Receptor (ESR2A), gene 317734. Nature of the assay: ATG_zfER2a_XSP1: Attagene TRANS-FACTORIAL Multi-Species (XSP1) HepG2 Assay for zebrafish Estrogen Receptor (ESR2A) (AID 2283778). A digest of the protocol: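 HepG2 cells transiently transfected with multiplexed GAL4-UAS reporter units and chimeric NR-GAL4 receptors; 24 h compound exposure with 3 nM 6-alpha-fluorotestosterone present. Reporter mRNA quantified by RT-PCR and capillary electrophoresis, gain-of-signal fitted relative to DMSO.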

Assay [13] concerns the target chicken Estrogen Receptor (ESR1), ESR1 (gene 396099) (UniProt P06212). Nature of the assay: ATG_chERa_XSP1: Attagene TRANS-FACTORIAL Multi-Species (XSP1) HepG2 Assay for chicken Estrogen Receptor (ESR1) (AID 2283779). The method, boiled down: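 HepG2 cells transiently transfected with multiplexed GAL4-UAS reporter units expressing chimeric NR-Gal4 proteins; 3 nM 6-alpha-fluorotestosterone present. Reporter mRNA measured 24 h after dosing by RT-PCR, FAM labelling, HpaI digest and capillary electrophoresis; gain of signal versus DMSO.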

For assay [14], the system named is turtle Estrogen Receptor (ESR1), gene 101933533. Nature of the assay: ATG_trERa_XSP1: Attagene TRANS-FACTORIAL Multi-Species (XSP1) HepG2 Assay for turtle Estrogen Receptor (ESR1) (AID 2283781). A digest of the protocol: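 HepG2 cells transiently transfected with GAL4-UAS reporter units and chimeric NR-Gal4 constructs, dosed for 24 h with 3 nM 6-alpha-fluorotestosterone present. Reporter mRNA was quantified by RT-PCR, fluorescent labelling and capillary electrophoresis, with gain of signal fitted relative to DMSO.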

Assay [15] deals with chicken Androgen Receptor (AR), gene 422165. Nature of the assay: ATG_chAR_XSP1: Attagene TRANS-FACTORIAL Multi-Species (XSP1) HepG2 Assay for chicken Androgen Receptor (AR) (AID 2283768). A digest of the protocol: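 HepG2 cells transiently transfected with multiplexed GAL4-UAS reporter units expressing chimeric chicken AR-Gal4; 3 nM 6-alpha-fluorotestosterone for partial AR stimulation; 24 h after dosing, reporter mRNA by RT-PCR and capillary electrophoresis, gain-of-signal versus DMSO.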

Assay [16] concerns the target Estrogen receptor (Homo sapiens) (UniProt P03372). The assay is described as follows: ATG_hERa_XSP1: Attagene TRANS-FACTORIAL Multi-Species (XSP1) HepG2 Assay for human Estrogen Receptor (ESR1) (AID 2283780). A digest of the protocol:
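HepG2 cells transiently transfected with GAL4-UAS reporter units and chimeric NR-Gal4 constructs; 24 h after dosing, reporter mRNA quantified by RT-PCR and capillary electrophoresis. Medium contained 3 nM 6-alpha-fluorotestosterone; activity fitted as gain-of-signal versus DMSO.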

Inconclusive results are not listed. Some structures have more than one record in an assay (separate samples or runs), and their calls can disagree. Active and inactive are the calls of the source. The calls were made as follows: active = hit-call score of the fitted dose curve at least 0.9, where 1 is the maximum; inconclusive = response in the unintended direction; inactive = score below 0.9.

Luciferin 4-monooxygenase (Photinus pyralis), sequence (P08659 whole entry, looked up): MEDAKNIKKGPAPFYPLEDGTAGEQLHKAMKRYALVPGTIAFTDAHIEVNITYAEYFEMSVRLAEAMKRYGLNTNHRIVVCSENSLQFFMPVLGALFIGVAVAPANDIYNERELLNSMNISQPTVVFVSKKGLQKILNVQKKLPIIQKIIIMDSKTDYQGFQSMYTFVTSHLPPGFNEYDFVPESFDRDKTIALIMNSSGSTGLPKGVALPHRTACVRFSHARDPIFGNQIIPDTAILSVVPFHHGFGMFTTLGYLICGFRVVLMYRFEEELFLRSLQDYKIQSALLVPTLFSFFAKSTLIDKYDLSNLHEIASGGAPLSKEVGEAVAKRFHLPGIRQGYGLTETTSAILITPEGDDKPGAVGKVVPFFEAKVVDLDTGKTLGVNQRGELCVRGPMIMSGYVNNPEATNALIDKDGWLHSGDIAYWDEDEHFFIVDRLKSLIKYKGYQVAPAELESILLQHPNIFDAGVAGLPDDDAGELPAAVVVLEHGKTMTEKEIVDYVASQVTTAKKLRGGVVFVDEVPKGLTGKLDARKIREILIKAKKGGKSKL
zebrafish Estrogen Receptor (ESR1), esr1 (gene 259252), sequence (P57717 whole entry, looked up, the tested form may be a part): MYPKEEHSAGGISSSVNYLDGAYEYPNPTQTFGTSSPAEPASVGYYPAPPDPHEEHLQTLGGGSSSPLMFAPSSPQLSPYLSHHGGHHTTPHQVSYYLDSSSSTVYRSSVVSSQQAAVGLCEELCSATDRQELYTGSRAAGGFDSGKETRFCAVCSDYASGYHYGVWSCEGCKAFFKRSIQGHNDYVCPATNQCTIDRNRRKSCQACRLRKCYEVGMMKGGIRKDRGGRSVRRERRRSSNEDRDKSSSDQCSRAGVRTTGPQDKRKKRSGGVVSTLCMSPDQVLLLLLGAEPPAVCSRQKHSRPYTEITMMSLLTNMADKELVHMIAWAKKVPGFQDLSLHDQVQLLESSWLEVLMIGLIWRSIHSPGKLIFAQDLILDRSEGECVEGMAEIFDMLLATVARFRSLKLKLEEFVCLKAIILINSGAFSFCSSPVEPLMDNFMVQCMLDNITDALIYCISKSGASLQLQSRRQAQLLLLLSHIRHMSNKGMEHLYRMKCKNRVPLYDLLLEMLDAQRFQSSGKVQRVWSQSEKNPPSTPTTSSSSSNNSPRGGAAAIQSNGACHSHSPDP
chicken Estrogen Receptor (ESR1), ESR1 (gene 396099), sequence (P06212 whole entry, looked up, the tested form may be a part): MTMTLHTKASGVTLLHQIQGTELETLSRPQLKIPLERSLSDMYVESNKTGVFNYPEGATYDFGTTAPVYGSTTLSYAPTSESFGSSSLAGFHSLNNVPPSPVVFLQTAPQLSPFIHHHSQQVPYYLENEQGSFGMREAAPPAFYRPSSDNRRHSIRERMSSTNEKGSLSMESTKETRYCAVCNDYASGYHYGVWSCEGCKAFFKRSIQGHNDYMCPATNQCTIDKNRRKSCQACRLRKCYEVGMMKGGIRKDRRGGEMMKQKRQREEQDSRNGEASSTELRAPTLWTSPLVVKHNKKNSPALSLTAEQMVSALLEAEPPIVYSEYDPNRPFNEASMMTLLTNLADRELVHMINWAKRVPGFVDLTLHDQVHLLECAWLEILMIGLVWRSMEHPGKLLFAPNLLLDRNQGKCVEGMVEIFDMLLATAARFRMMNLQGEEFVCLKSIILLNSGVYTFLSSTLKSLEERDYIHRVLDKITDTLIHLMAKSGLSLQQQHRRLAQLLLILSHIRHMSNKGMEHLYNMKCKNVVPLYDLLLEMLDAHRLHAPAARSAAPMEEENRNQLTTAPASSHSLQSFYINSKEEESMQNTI
Estrogen receptor (Homo sapiens), sequence (P03372 whole entry, looked up, the tested form may be a part): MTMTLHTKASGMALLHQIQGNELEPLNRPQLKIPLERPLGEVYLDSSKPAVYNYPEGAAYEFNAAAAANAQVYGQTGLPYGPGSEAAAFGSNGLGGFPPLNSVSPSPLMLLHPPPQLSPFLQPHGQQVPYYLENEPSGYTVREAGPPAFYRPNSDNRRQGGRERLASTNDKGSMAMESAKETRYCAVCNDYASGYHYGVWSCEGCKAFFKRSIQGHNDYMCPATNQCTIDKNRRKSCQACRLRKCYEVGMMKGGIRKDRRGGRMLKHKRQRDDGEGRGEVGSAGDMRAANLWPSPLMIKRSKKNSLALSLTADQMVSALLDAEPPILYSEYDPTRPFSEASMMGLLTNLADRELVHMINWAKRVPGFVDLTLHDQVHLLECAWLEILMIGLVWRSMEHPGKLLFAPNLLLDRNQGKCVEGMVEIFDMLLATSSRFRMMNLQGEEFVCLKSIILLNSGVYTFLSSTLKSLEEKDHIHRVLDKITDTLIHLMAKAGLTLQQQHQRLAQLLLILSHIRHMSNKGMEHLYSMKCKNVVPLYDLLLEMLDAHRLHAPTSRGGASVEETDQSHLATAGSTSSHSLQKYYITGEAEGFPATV

What is called AC50 is the concentration at which the activity in the assay is half-maximal. As for `O=C(Nc1ccc(Cl)cc1)Nc1ccc(Cl)c(Cl)c1`, the AC50 in [1] is 1.46 µM (active); in assay [4], 15.1 µM (active); in assay [5] it was 5.85 µM (active); in [6] it was 18.7 µM (active). For the same compound, the compound was called inactive in [2] and in [3].

As for `CC[C@@H]1C[C@H](N(Cc2cc(C(F)(F)F)cc(C(F)(F)F)c2)C(C)=O)c2cc(C(F)(F)F)ccc2N1C(=O)OC(C)C`, the compound was called inactive in [7] and in [5]. Besides, in [6], the AC50 was 3.79 µM (active).

For the compound `CC/C(=C(/CC)c1ccc(O)cc1)c1ccc(O)cc1`, the call in assay [4] and in assay [6] was inactive. In addition, the AC50 in assay [8] was 0.00024 µM (active); in assay [9], 6.71e-05 µM (active); in assay [10], 7.8e-05 µM (active); in assay [5] it was 18 µM (active); in [11] it was 0.0517 nM (active); in assay [12], 4.85e-05 µM (active). Moreover, the AC50 in assay [13] is 0.0429 nM (active); in assay [14], 3.79e-05 µM (active); in assay [6] it was 50 µM (active).

Turning to `OC12N=C(c3ccccc3)SC1Cc1cc(Cl)ccc12` (stereo unspecified), the figures for the AC50 in [4] and in assay [5] were 17.1 µM (active) and 76.2 µM (active), respectively.

Regarding `CN(C)c1ccc(C(=C2C=CC(=[N+](C)C)C=C2)c2ccc(N(C)C)cc2)cc1`, the AC50 is 3.03 µM (active) in assay [4], 0.161 µM (active) in [5] and 5.4 µM (active) in assay [6].

On to `O=C1CCC(C2CCCCC2)CC1`, for which the AC50 in [4] was 3.38 µM (active); in assay [5], 74.1 µM (active).

`CCCCCCCCCC(=O)O`: the result in [7], in assay [5] and in [6] was inactive.

Regarding `Cc1c2ccccc2c(C)c2c1ccc1ccccc12`, the outcome in assay [4] was inactive. Further, the AC50 was 8.7 µM (active) in [15]; 9.59 µM (active) in [8]; 16.9 µM (active) in assay [9]; 9 µM (active) in assay [10]; 41.1 µM (active) in [5]; 5910 nM (active) in assay [11]. For the same compound, the AC50 in assay [12] was 15.7 µM (active); in assay [13], 5860 nM (active); in [16], 3.92 µM (active); in assay [14], 15.7 µM (active); in assay [6], 20.1 µM (active).

As for `CC(C)(C)c1cc(/C=C2\SC(N)=NC2=O)cc(C(C)(C)C)c1O`, the compound was called inactive in assay [4]. For the same compound, the AC50 in assay [7] is 13.5 µM (active); in [5], 15.2 µM (active); in [6], 31.6 µM (active).
